NPSR antag: antagonists of human neuropeptide S receptor cAMP signaling. Q6W5P4. CHO-NPSR cells, cAMP TR-FRET, antagonist mode. Potency, µM (titrated, usually from 38.3 µM), without a hit: at the highest dose activity change, negative = inhibition, usual class: inhibitors. actives 1% (n = 220,000). AID 1461; active = well fitted curve in the direction sought with a large enough effect; inconclusive = small, poorly fitted or top-dose-only effect, or another doubt; inactive = no such curve, though single readings can be large; an effect the other way counts as inactive or inconclusive; note: potency is the fitted concentration of half-maximal effect; nearly all actives have a fitted effect of over 50% in size
KDM4E inh: JMJD2E (human) inhibition | JMJD2E catalytic domain, FDH-coupled NADH fluorescence (FDH is formaldehyde dehydrogenase) | Potency, µM (series often up to 57.1 µM), for the others: at the top dose activity change, negative = inhibition, usual class: inhibitors | actives 1.6% (n = 230,000);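 note: potency is the fitted concentration of half-maximal effect; 0% = wells with enzyme and -100% = buffer wells without enzyme; nearly all actives have a fitted effect of over 50% in size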
GoLoco inh red: RGS12 GoLoco-Gai1 interaction inhibition; Gai1:RGS12 GoLoco peptide FP, rhodamine, 10 min; Potency, µM (highest dose often 61.6 µM), for inactives: at the top dose activity, negative = inhibition, usual class: inhibitors; actives 0.44% (n = 230,000); AID 880; active = well fitted inhibition curve with a large enough effect, not every such curve was filed as active; inactive = no such curve, though single readings can be large or run the other way; note: potency is the fitted concentration of half-maximal effect; nearly all actives have a fitted effect of over 30% in size
Coupling enz: counter-screen for Giardia aldolase inhibitors: coupling enzyme system | coupling enzyme system counterscreen, AmpLite Red fluorescence | activity change, negative = inhibition, % at 58.2 µM, hits read low | actives 0.67% (n = 290,000) | AID 2472; in the data active = activity change below about -30%
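Compounds tested against the coupling enzymes alone at 57.5 uM final; readout was AmpLite Red fluorescence (525/598 nm) after 20 min at RT.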
ALDH1A1 block: ALDH1A1 (human) enzyme inhibition. Potency, µM (doses to about 75.3 µM), for the others: top-dose activity, negative = inhibition, usual class: inhibitors. P00352. actives 7.3% (n = 220,000). Purified ALDH1A1, NADH fluorescence, propionaldehyde substrate. AID 1030;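 note: potency is the fitted concentration of half-maximal effect; plate controls were no enzyme wells and a reference inhibitor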
Target sequence (P00352 whole entry, looked up): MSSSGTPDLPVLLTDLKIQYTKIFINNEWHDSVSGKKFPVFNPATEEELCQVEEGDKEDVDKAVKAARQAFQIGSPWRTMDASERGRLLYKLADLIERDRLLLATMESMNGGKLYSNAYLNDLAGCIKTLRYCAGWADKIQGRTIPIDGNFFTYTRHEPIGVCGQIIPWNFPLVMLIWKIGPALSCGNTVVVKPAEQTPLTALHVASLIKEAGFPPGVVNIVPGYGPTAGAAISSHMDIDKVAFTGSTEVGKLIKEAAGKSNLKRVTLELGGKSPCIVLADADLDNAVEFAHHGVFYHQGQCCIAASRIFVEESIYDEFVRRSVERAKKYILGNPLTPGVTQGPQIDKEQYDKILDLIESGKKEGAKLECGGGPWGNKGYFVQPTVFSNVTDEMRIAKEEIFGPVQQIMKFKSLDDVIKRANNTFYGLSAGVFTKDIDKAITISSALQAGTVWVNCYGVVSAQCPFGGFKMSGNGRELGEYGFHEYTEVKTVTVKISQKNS
Sfp inh: inhibitors of Bacillus subtilis Sfp phosphopantetheinyl transferase; Biochemical Sfp PPTase activity, qHTS; Potency, µM, inactives show largest response in the series, negative = inhibition, most hits filed as inhibitors; actives 3.5% (n = 310,000); AID 1490; active = well fitted curve in the direction sought with a large enough effect; inconclusive = small, poorly fitted or top-dose-only effect, or another doubt; inactive = no such curve, though single readings can be large; an effect the other way counts as inactive or inconclusive;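 note: the enzyme is Sfp with the accession as filed and its product quenches rhodamine fluorescence; potency is the fitted concentration of half-maximal effect; 0% = enzyme reaction without inhibitor and -100% = no enzyme wells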
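After 15 min at room temperature with compound, 15 nM Sfp received 5 uM rhodamine-CoA plus 12.5 uM BHQ-2-ybbR (50 mM Hepes pH 7.6, 10 mM MgCl2). Rate came from the fluorescence difference over 30 min, ex 525/em 598 nm.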
The depositor's hits bear a star; ? = inconclusive; . = no result given; [ ] = remark or other dose. Sampled rows, rich in hits. Any-hit rate of the full collection: about 8.5%. Unless noted, calls come from the whole dose curve; as a rule, active = well fitted inhibition curve with a large enough effect (not every such curve was filed as active); inconclusive = small, poorly fitted or top-dose-only effect, or another doubt; inactive = no such curve, though single readings can be large or run the other way. Unless noted, % is set by controls: 0 for no effect and ±100 for the full control effect.

SMILES	NPSR antag	KDM4E inh	GoLoco inh red	Coupling enz	ALDH1A1 block	Sfp inh
CCC1(C)Cc2nc3sc(C(=O)O)c(N)c3cc2CO1 (stereo not given)	-7%[46.1 µM]	?	26%	-8	22µM*	28µM*
CCCN(C(=O)CSc1nnc(-c2ccoc2C)n1N)C1CCS(=O)(=O)C1 (stereo not given)	-4%[46.1 µM]	6%	-34%	0	20µM*	9%
C=C1CCN(C(C)C(=O)OCc2cccc(C)c2)S(=O)(=O)c2ccccc21 (stereo not given)	.	.	.	-1	.	0%
CC1=NN(C(N)=S)C(=O)C1N=Nc1ccc(F)cc1 (stereo not given)	.	.	.	-1	.	-26%
O=C(O)CSc1c2c(nc3cc(C(=O)NCCN4CCOCC4)ccc13)CCC2	20%	-21%	-16%	-5	.	89µM*
C=CCOc1ccc(CNc2nccs2)cc1OCC	-1%	?	19%	2	?	-8%
COc1ccc(/C=c2\sc3nc(-c4ccccc4)c(-c4ccccc4)n3c2=O)cc1OC	-8%[46.1 µM]	?	57%	1	?	18µM*
CCOc1ccc(-n2c(=O)c3sccc3n(CC(=O)Nc3cccc(OC)c3)c2=O)cc1	-4%	-2%	-2%	3	13%	-6%
O=C(O)/C=C\C(=O)Nc1ccccc1F	15%	0%	-8%	3	35µM*	-1%
CCN1C(=O)/C(=C\c2ccc(-c3ccc([N+](=O)[O-])cc3OC)o2)SC1=Nc1cccc(C(=O)O)c1	-37%	-25%	14%	0	0.63µM*	25µM*
Cc1cc(C)cc(NC(=O)COc2ccc(C(=S)N3CCOCC3)cc2)c1	-9%	2%	5%	0	9%	6%
Cc1cccc(NC(=S)Nn2cnnc2)c1C	13%	5%	-6%	0	7.9µM*	10µM*
CS(=O)(=O)Nc1ccc(C(=O)Nc2cccc([N+](=O)[O-])c2)cc1	8%	?	4%	-3	8%	-6%
Cc1cc(C)c(NC(=O)CSc2nnc(Cc3cccn3C)n2-c2ccc(F)cc2)c(C)c1	-3%[46.1 µM]	-4%	-8%	7	-4%	50µM*
COc1cccc(NC(=S)NC(=O)/C=C/c2ccco2)c1	.	.	.	1	.	-13%
CCOC(=O)C1=NNC2C(=O)N(C3CCCCC3)C(=O)C12 (stereo not given)	3%[46.1 µM]	6%	-2%	1	13µM*	10%
CC(C)c1ccc(OCC(=O)Nc2ccc3oc(=O)ccc3c2)cc1	.	.	.	0	.	7%
O=C(NNc1nc(=O)c2cccnc2s1)c1ccccc1O	-2%	14µM*	6%	0	7%	20%
COc1ccc([C@H]2[C@H](C(=O)OC(C)(C)C)N3N=Cc4ccccc4C3C23C(=O)c2ccccc2C3=O)cc1OC (stereo not given in full)	7.9µM*	?	37%	0	-13%	-10%
COc1ccc(S(=O)(=O)Nc2ccc(Cl)cn2)c(C)c1C	-10%[46.1 µM]	-27%	0%	2	13µM*	13%
N#Cc1c(-c2ccccc2)cc(-c2ccco2)c(C#N)c1N	-10%[46.1 µM]	?	67%	-21	?	35µM*
COc1ccc(CCNC(=O)CCNC(=O)c2ccc([N+](=O)[O-])cc2)cc1	.	.	.	3	.	8%
CCN(CC)Cc1c(C(=O)N/N=C(\C)c2ccncc2)nnn1-c1nonc1N	.	.	.	0	.	10%
COCCSc1ccccc1C(=O)Nc1ccc(Cl)cc1	-8%	-14%	-10%	-5	-7%	?
CCOc1ccc(N2CC(C(=O)Nc3ccc(S(=O)(=O)Nc4nccs4)cc3)CC2=O)cc1 (stereo not given)	.	.	.	-1	.	11%
COC(=O)C1CCCCN1C(=O)CCc1nnc(CCc2c[nH]c3ccccc23)o1 (stereo not given)	2%	-3%	3%	-10	22µM*	8%
COc1ccc(O)c(CN2CCC(n3nccc3NC(=O)c3ccccc3Cl)CC2)c1	.	.	.	.	.	-5%
Cc1cc(C)nc(SCC(=O)Nc2ccc(N3CCOCC3)c(Cl)c2)n1	-5%[46.1 µM]	1%	5%	1	22µM*	12%
O=C(O)C1Nc2c(C(F)(F)F)ccc(Cl)c2C2C=CCC12 (stereo not given)	.	.	.	2	.	?

High-throughput results deposited in PubChem BioAssay by National Center for Advancing Translational Sciences (NCATS).
